Results as given in the supplement of paper PMC8728848.
This excerpt belongs to a sample that is enriched for the strongest signals.

What was measured:
Test in all cases: glycan array binding signal (z-score within array); higher = stronger binding
Details in all cases: glycan notation: IUPAC condensed, linker removed
Fuc(a1-2)Gal(b1-3)GalNAc = molecular target: Fuc(a1-2)Gal(b1-3)GalNAc
Procedure, shortened: (§1)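 Negative Z-scores can be read as non-binding. The Z-score is calculated within each array and then averaged across arrays of one protein sequence at different concentrations or buffers and across linkers. Arrays, 3228 in all, were curated from the Consortium for Functional Glycomics database and kept only where the protein sequence was available.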

[1] = molecular target: Fuc(a1-2)Gal(b1-3)GlcNAc(b1-2)Man(a1-3)[Fuc(a1-2)Gal(b1-3)GlcNAc(b1-2)Man(a1-6)]Man(b1-4)GlcNAc(b1-4)GlcNAc
Procedure, shortened: as §1

[2] = molecular target: Fuc(a1-2)Gal(b1-3)[Fuc(a1-4)]GlcNAc(b1-3)[Gal(b1-4)GlcNAc(b1-6)]Gal(b1-4)Glc
Procedure, shortened: as §1

[3] = molecular target: Fuc(a1-2)Gal(b1-4)GlcNAc(b1-2)Man(a1-3)[Fuc(a1-2)Gal(b1-4)GlcNAc(b1-2)Man(a1-6)]Man(b1-4)GlcNAc(b1-4)[Fuc(a1-6)]GlcNAc
Procedure, shortened: as §1

[4] = molecular target: Fuc(a1-2)Gal(b1-4)GlcNAc(b1-3)Gal(b1-4)GlcNAc(b1-2)Man(a1-3)[Fuc(a1-2)Gal(b1-4)GlcNAc(b1-3)Gal(b1-4)GlcNAc(b1-2)Man(a1-6)]Man(b1-4)GlcNAc(b1-4)GlcNAc
Procedure, shortened: as §1

[5] = molecular target: Fuc(a1-2)Gal(b1-4)[Fuc(a1-3)]GlcNAc(b1-3)Gal(b1-4)[Fuc(a1-3)]GlcNAc
Procedure, shortened: as §1

[6] = molecular target: Fuc(a1-2)[Gal(a1-3)]Gal(b1-3)GlcNAc(b1-2)Man(a1-3)[Fuc(a1-2)[Gal(a1-3)]Gal(b1-3)GlcNAc(b1-2)Man(a1-6)]Man(b1-4)GlcNAc(b1-4)[Fuc(a1-6)]GlcNAc
Procedure, shortened: as §1

[7] = molecular target: Fuc(a1-2)[Gal(a1-3)]Gal(b1-4)GlcNAc(b1-2)Man(a1-3)[Fuc(a1-2)[Gal(a1-3)]Gal(b1-4)GlcNAc(b1-2)Man(a1-6)]Man(b1-4)GlcNAc(b1-4)GlcNAc
Procedure, shortened: as §1

[8] = molecular target: Fuc(a1-2)[GalNAc(a1-3)]Gal(b1-3)GlcNAc(b1-3)GalNAc
Procedure, shortened: as §1

[9] = molecular target: Fuc(a1-2)[GalNAc(a1-3)]Gal(b1-4)GlcNAc(b1-2)Man(a1-3)[Fuc(a1-2)[GalNAc(a1-3)]Gal(b1-4)GlcNAc(b1-2)Man(a1-6)]Man(b1-4)GlcNAc(b1-4)[Fuc(a1-6)]GlcNAc
Procedure, shortened: as §1

[10] = molecular target: Fuc(a1-2)[GalNAc(a1-4)]Gal(b1-4)GlcNAc
Procedure, shortened: as §1

Fuc(a1-3)GlcNAc = molecular target: Fuc(a1-3)GlcNAc
Procedure, shortened: as §1

Gal(a1-2)Gal = molecular target: Gal(a1-2)Gal
Procedure, shortened: as §1

Gal(a1-3)Gal(b1-3)GlcNAc = molecular target: Gal(a1-3)Gal(b1-3)GlcNAc
Procedure, shortened: as §1

[11] = molecular target: Gal(a1-3)Gal(b1-3)GlcNAc(b1-2)Man
Procedure, shortened: as §1

[12] = molecular target: Gal(a1-3)Gal(b1-3)GlcNAc(b1-6)GalNAc
Procedure, shortened: as §1

Gal(a1-3)Gal(b1-4)Glc = molecular target: Gal(a1-3)Gal(b1-4)Glc
Procedure, shortened: as §1

[13] = molecular target: Gal(a1-3)Gal(b1-4)GlcNAc(b1-6)GalNAc
Procedure, shortened: as §1

Gal(a1-3)GalNAc = molecular target: Gal(a1-3)GalNAc
Procedure, shortened: as §1

[14] = molecular target: Gal(b1-3)GalNAc(a1-3)[Fuc(a1-2)]Gal(b1-4)Glc
Procedure, shortened: as §1

[15] = molecular target: Gal(b1-3)GlcNAc(b1-3)Gal(b1-4)GlcNAc(b1-3)Gal(b1-4)GlcNAc(b1-2)[Gal(b1-3)GlcNAc(b1-3)Gal(b1-4)GlcNAc(b1-3)Gal(b1-4)GlcNAc(b1-6)]Man(a1-6)[Gal(b1-3)GlcNAc(b1-3)Gal(b1-4)GlcNAc(b1-3)Gal(b1-4)GlcNAc(b1-2)Man(a1-3)]Man(b1-4)GlcNAc(b1-4)[Fuc(a1-6)]GlcNAc
Procedure, shortened: as §1

[16] = molecular target: Gal(b1-4)GalNAc(a1-3)[Fuc(a1-2)]Gal(b1-4)GlcNAc
Procedure, shortened: as §1

[17] = molecular target: Gal(b1-4)GlcNAc(b1-2)Man(a1-6)[Man(a1-3)]Man(b1-4)GlcNAc(b1-4)GlcNAc
Procedure, shortened: as §1

[18] = molecular target: Gal(b1-4)GlcNAc(b1-3)Gal(b1-4)GlcNAc(b1-3)Gal(b1-4)GlcNAc(b1-2)Man(a1-3)[Gal(b1-4)GlcNAc(b1-3)Gal(b1-4)GlcNAc(b1-3)Gal(b1-4)GlcNAc(b1-2)Man(a1-6)]Man(b1-4)GlcNAc(b1-4)GlcNAc
Procedure, shortened: as §1

[19] = molecular target: Gal(b1-4)GlcNAc(b1-3)Gal(b1-4)GlcNAc(b1-3)Gal(b1-4)GlcNAc(b1-3)Gal(b1-4)GlcNAc(b1-2)Man(a1-3)[Gal(b1-4)GlcNAc(b1-3)Gal(b1-4)GlcNAc(b1-3)Gal(b1-4)GlcNAc(b1-3)Gal(b1-4)GlcNAc(b1-2)Man(a1-6)]Man(b1-4)GlcNAc(b1-4)[Fuc(a1-6)]GlcNAc
Procedure, shortened: as §1

[20] = molecular target: Gal(b1-4)GlcNAc(b1-3)Gal(b1-4)GlcNAc(b1-3)Gal(b1-4)GlcNAc(b1-3)Gal(b1-4)GlcNAc(b1-3)Gal(b1-4)GlcNAc(b1-3)Gal(b1-4)GlcNAc(b1-2)Man(a1-3)[Gal(b1-4)GlcNAc(b1-3)Gal(b1-4)GlcNAc(b1-3)Gal(b1-4)GlcNAc(b1-3)Gal(b1-4)GlcNAc(b1-3)Gal(b1-4)GlcNAc(b1-3)Gal(b1-4)GlcNAc(b1-2)Man(a1-6)]Man(b1-4)GlcNAc(b1-4)GlcNAc
Procedure, shortened: as §1

[21] = molecular target: Gal(b1-4)GlcNAc(b1-3)Gal(b1-4)GlcNAc(b1-3)GalNAc
Procedure, shortened: as §1

[22] = molecular target: Gal(b1-4)GlcNAc(b1-3)GalNAc
Procedure, shortened: as §1

[23] = molecular target: Gal(b1-4)GlcNAc(b1-6)[Gal(b1-4)GlcNAc(b1-3)]GalNAc
Procedure, shortened: as §1

B1: CPA (Cicer arietinum) (protein)
chain: MAFSYLNLVLVTLTTLFFLQTTKVKSQKSVSFHITNFTISRPSITLQGTAEFLPNVLLLNDIEHPVFVVGRALYSKPITLWNNKTGKVASFVTSFTFDVQDLKKTVPGHGLVFFLAPSGSEIPFSSDGGNLGVVDGKNAFNRFVGVEFDNFVNSWDPKYSHVGINVNSLISTKTVKWNRVSGELVKVSIVYDSVSTTLTVIVTYKNGQISILSQLVDLKAVLPDTVNIGFSASTTLVSPRQLHNIHSWSFTSTFET
glycan array binding signal (z-score) (Fuc(a1-2)Gal(b1-3)GalNAc): -0.424
glycan array binding signal (z-score) [1]: 3.79
glycan array binding signal (z-score) [2]: -0.072
glycan array binding signal (z-score) [3]: 0.297
glycan array binding signal (z-score) [4]: 0.012
glycan array binding signal (z-score) [5]: -0.681
glycan array binding signal (z-score) [6]: -0.184
glycan array binding signal (z-score) [7]: 0.562
glycan array binding signal (z-score) [8]: 3.66
glycan array binding signal (z-score) [9]: 0.023
glycan array binding signal (z-score) [10]: 1.3
glycan array binding signal (z-score) (Fuc(a1-3)GlcNAc): -0.573
glycan array binding signal (z-score) (Gal(a1-2)Gal): -0.045
glycan array binding signal (z-score) (Gal(a1-3)Gal(b1-3)GlcNAc): 0.134
glycan array binding signal (z-score) [11]: -0.562
glycan array binding signal (z-score) [12]: -0.42
glycan array binding signal (z-score) (Gal(a1-3)Gal(b1-4)Glc): 0.092
glycan array binding signal (z-score) [13]: -0.23
glycan array binding signal (z-score) (Gal(a1-3)GalNAc): -0.121
glycan array binding signal (z-score) [14]: -0.568
glycan array binding signal (z-score) [15]: 3.59
glycan array binding signal (z-score) [16]: -0.399
glycan array binding signal (z-score) [17]: -0.041
glycan array binding signal (z-score) [18]: 4.32
glycan array binding signal (z-score) [19]: 0.005
glycan array binding signal (z-score) [20]: 3.7
glycan array binding signal (z-score) [21]: 3.36
glycan array binding signal (z-score) [22]: -0.24
glycan array binding signal (z-score) [23]: 3.6
